Results published in PubChem BioAssay (Tox21).
“And” between values parts separate entries of the source, which are not always exact repeats. Equal values may be shown once. Records with an inconclusive call do not appear. Entries that show only a call come without a potency. Some compounds were tested as several samples or in several runs, with calls that do not always agree. The source made the active and inactive calls. Unless noted, the call rests on the fitted dose curve; in most records, active means well fitted curve in the direction sought with a large enough effect in the repeat runs; inconclusive means weak or mixed curves; inactive means no such curve, though single readings can be large; an effect the other way counts as inactive or inconclusive.

Columns and labels:
[1] = biological target: Peroxisome proliferator-activated receptor delta (Homo sapiens) (UniProt Q03181); assay: qHTS assay to identify small molecule agonists of the peroxisome proliferator-activated receptor delta (PPARd) signaling pathway (AID 743212; calls by dose curve)
Summary of the method: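 Read-out: beta-lactamase FRET fluorescence after 2 h room-temperature incubation with LiveBLAzer B/G substrate. Cells were HEK293H carrying a UAS-bla reporter for PPARd, treated at 37 C with DMSO-dissolved compounds.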

[2] = biological target: Peroxisome proliferator-activated receptor delta (Homo sapiens) (UniProt Q03181); assay: qHTS assay to identify small molecule antagonists of the peroxisome proliferator-activated receptor delta (PPARd) signaling pathway (AID 743215; active means well fitted inhibition curve with a large enough effect in the signal ratio in the repeat runs, not every such curve was filed as active; the % refers to the signal ratio;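 further: cells stimulated with agonist L165041 at 300 nM final during compound exposure; series mostly up to about 62 µM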)
Summary of the method: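 HEK293H GeneBLAzer PPARd UAS-bla reporter cells; cpd + L165041 300 nM final, 17 h 37 C; LiveBLAzer B/G FRET substrate 2 h RT; fluorescence intensity read-out. Antagonist mode.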

[3] = qHTS assay to identify small molecule agonists of the farnesoid-X-receptor (FXR) signaling pathway - cell viability counter screen (AID 743218); further: nearly all actives have a fitted effect of over 45% in size; further: potency means the concentration at half of the fitted maximal effect
Summary of the method: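 Luminescence from CellTiter-Glo, read after 30 min at RT, reports viability of GeneBLAzer FXR-UAS-bla HEK 293T cells treated 16 h with compounds in the wells used for the beta-lactamase reporter.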

[4] = qHTS assay to identify small molecule antagonists of the farnesoid-X-receptor (FXR) signaling pathway - cell viability counter screen (AID 743221; active means well fitted cell-killing curve with a large enough effect in the repeat runs, not every such curve was filed as active; further: nearly all actives have a fitted effect of over 50% in size; further: potency means the concentration at half of the fitted maximal effect)
Summary of the method: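 Multiplexed counter screen: viability of FXR-bla HEK 293T cells under agonist stimulation by chenodeoxycholic acid (50 uM, final) and test compound for 16 h at 37 C, measured by CellTiter-Glo luminescence in the reporter wells.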

[5] = qHTS assay to identify small molecule antagonists of the peroxisome proliferator-activated receptor delta (PPARd) signaling pathway - cell viability counter screen (AID 743213); further: nearly all actives have a fitted effect of over 50% in size; further: potency means the concentration at half of the fitted maximal effect
Summary of the method: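 HEK293H PPARd UAS-bla cells, 5 h pre-incubation, compound + L165041 300 nM final, 17 h 37 C; B/G FRET substrate 2 h RT; then CellTiter-Glo 30 min RT, luminescence.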

[6] = biological target: Vitamin D3 receptor (Homo sapiens) (UniProt P11473); assay: qHTS assay to identify small molecule agonists of the vitamin D receptor (VDR) signaling pathway (AID 743222; calls by dose curve)
Summary of the method: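 Beta-lactamase reporter readout (LiveBLAzer B/G FRET, 2 h RT) in VDR-bla cells after 16 h compound treatment at 37C, 5% CO2; cells pre-incubated 4 h before pin transfer of DMSO solutions.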

[7] = biological target: Vitamin D3 receptor (Homo sapiens) (UniProt P11473); assay: qHTS assay to identify small molecule antagonists of the vitamin D receptor (VDR) signaling pathway (AID 743223; active means well fitted inhibition curve with a large enough effect in the signal ratio in the repeat runs, not every such curve was filed as active; the % refers to the signal ratio)
Summary of the method: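 Cells carrying a VDR-driven beta-lactamase reporter (VDR-bla) were co-treated with compound and 3 nM final 1alpha,25-dihydroxyvitamin D3 for 16 h at 37C; reporter activity was measured as FRET substrate fluorescence after 2 h at room temperature.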

[8] = qHTS assay to identify small molecule agonists of the vitamin D receptor (VDR) signaling pathway - cell viability counter screen (AID 743224); further: series mostly up to about 63 µM; nearly all actives have a fitted effect of over 50% in size
Summary of the method: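 Cytotoxicity counter screen: VDR-bla cells, 16 h compound exposure at 37C, 5% CO2; CellTiter-Glo luminescence, 30 min RT, same wells as bla read.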

[9] = biological target: Bile acid receptor (Homo sapiens) (UniProt Q96RI1); assay: qHTS assay to identify small molecule antagonists of the farnesoid-X-receptor (FXR) signaling pathway (AID 743217; active means well fitted inhibition curve with a large enough effect in the signal ratio in the repeat runs, not every such curve was filed as active; the % refers to the signal ratio)
Summary of the method: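 Read-out: beta-lactamase FRET fluorescence (LiveBLAzer B/G substrate, 2 h, room temperature) in GeneBLAzer FXR-UAS-bla HEK 293T cells. Compounds were co-dosed with 50 uM chenodeoxycholic acid (final) and incubated 16 h at 37 °C.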

[10] = biological target: Bile acid receptor (Homo sapiens) (UniProt Q96RI1); assay: qHTS assay to identify small molecule agonists of the farnesoid-X-receptor (FXR) signaling pathway (AID 743220; active means well fitted activation curve with a large enough effect in the signal ratio in the repeat runs, not every such curve was filed as active; the % refers to the signal ratio)
Summary of the method: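 FXR-UAS-bla HEK 293T cells carrying a UAS-driven beta-lactamase reporter were plated for 5 h at 37C/5% CO2, then exposed to DMSO-dissolved Tox21 10K compounds for 16 h at 37C. A LiveBLAzer B/G FRET substrate was loaded for 2 h at room temperature before fluorescence reading.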

Bile acid receptor (Homo sapiens), sequence (Q96RI1 whole entry, looked up): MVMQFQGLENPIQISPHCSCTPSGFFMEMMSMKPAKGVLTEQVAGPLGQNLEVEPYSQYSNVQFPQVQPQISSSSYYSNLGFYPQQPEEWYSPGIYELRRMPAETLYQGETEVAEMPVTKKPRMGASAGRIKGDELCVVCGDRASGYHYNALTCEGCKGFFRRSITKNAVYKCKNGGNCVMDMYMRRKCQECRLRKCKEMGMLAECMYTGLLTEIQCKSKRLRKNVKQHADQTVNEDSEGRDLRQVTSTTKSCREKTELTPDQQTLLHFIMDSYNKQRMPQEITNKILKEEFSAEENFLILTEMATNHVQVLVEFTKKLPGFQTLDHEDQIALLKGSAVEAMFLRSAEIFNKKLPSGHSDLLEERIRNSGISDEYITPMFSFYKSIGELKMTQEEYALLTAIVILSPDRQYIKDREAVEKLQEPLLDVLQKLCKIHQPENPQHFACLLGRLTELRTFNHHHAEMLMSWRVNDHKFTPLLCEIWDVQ
Vitamin D3 receptor (Homo sapiens), sequence (P11473 whole entry, looked up): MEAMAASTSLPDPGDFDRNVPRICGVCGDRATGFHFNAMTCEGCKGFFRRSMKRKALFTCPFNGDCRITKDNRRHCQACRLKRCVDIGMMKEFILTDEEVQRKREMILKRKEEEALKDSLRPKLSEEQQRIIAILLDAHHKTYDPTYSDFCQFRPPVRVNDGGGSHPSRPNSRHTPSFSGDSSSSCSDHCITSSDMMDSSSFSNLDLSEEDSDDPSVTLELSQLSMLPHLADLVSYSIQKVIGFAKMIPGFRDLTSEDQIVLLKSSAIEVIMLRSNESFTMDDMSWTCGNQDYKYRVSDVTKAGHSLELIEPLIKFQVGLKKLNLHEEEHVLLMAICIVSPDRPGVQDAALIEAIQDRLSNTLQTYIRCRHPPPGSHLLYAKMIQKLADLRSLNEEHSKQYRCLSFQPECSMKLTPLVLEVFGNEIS
Peroxisome proliferator-activated receptor delta (Homo sapiens), sequence (Q03181 whole entry, looked up): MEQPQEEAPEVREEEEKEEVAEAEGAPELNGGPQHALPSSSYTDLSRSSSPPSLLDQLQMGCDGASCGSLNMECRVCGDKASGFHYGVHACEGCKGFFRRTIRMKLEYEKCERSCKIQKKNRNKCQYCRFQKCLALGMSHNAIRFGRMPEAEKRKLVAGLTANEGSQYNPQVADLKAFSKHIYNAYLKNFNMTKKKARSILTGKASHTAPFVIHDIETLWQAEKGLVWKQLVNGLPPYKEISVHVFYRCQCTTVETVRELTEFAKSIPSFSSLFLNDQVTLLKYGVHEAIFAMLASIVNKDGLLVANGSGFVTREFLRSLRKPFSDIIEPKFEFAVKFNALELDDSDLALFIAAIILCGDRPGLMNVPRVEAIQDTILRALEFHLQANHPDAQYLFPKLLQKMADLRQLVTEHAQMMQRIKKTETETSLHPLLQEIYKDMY

| Structure (SMILES) | outcome [1] | outcome [2] | Potency [3] | Potency [4] | Potency [5] | outcome [6] | Potency [7] | Potency [8] | Potency [9] | outcome [10] |
| --- | --- | --- | --- | --- | --- | --- | --- | --- | --- | --- |
| Cc1cc(Cl)ccc1N | inactive | inactive | inactive | inactive |  |  |  |  |  |  |
| CCCC[n+]1ccccc1C |  |  | inactive | inactive | inactive |  |  |  |  |  |
| O=C(O)COc1ccc(Cl)cc1Cl | inactive | inactive | inactive | inactive |  | inactive | inactive |  |  |  |
| CCCCn1cc[n+](C)c1C |  |  | inactive | inactive | inactive |  |  |  |  |  |
| C1CCC(NC2CCCCC2)CC1 | inactive | inactive | inactive | inactive |  | inactive | inactive |  |  |  |
| CCCCn1cc[n+](C)c1 |  |  | inactive | inactive | inactive |  |  |  |  |  |
| Oc1ccccc1-c1ccccc1 | inactive | inactive | inactive | inactive |  | inactive | inactive |  |  |  |
| CCCn1cc[n+](C)c1 | inactive | inactive | inactive | inactive |  |  |  | inactive |  |  |
| O=C(O)C(Cl)Cl | inactive | inactive | inactive | inactive | inactive |  |  |  |  |  |
| C[N+](C)(C)Cc1ccccc1 | inactive | inactive | inactive | inactive |  | inactive | inactive | inactive | inactive | inactive |
| CCC[N+]1(C)CCCC1 | inactive | inactive | inactive | inactive |  |  |  |  |  |  |
| CC[N+](CC)(CC)CC |  |  | inactive | inactive | inactive | inactive | inactive |  |  |  |
| CCCCCCCCCCCCCC[P+](CCCCCC)(CCCCCC)CCCCCC | inactive |  | 13.9 µM (active) and 24.7 µM (active) and inactive | 22 µM (active) and 15.6 µM (active) and inactive |  |  |  |  | inactive | inactive |
| CNC | inactive | inactive | inactive | inactive |  | inactive | inactive |  |  |  |
| COCC(=O)N(c1c(C)cccc1C)C(C)C(=O)OC (stereo not drawn) | inactive | inactive | inactive | inactive | inactive | inactive | inactive | inactive | inactive | inactive |
| O=C(O)CC(O)(CC(=O)O)C(=O)O | inactive | inactive | inactive | inactive |  | inactive | inactive |  |  |  |
| CC(Cl)(Cl)C(=O)O | inactive | inactive | inactive | inactive |  | inactive | inactive |  |  |  |
| O=P1(N(CCCl)CCCl)NCCCO1 (stereo not drawn) | inactive | inactive | inactive | inactive |  | inactive | inactive |  | inactive | inactive |
| OCCOc1ccccc1 | inactive | inactive | inactive | inactive | inactive | inactive | inactive |  | inactive | inactive |
| CCOP(=S)(OCC)Oc1ccc2c(C)c(Cl)c(=O)oc2c1 | inactive | inactive | inactive | inactive | inactive |  |  |  |  |  |
| CCCCCCCCn1cc[n+](C)c1 |  |  | inactive | inactive | inactive | inactive | inactive |  |  |  |
| O=C(O)C(Cl)(Cl)Cl | inactive | inactive | inactive | inactive | inactive | inactive | inactive |  |  |  |
| CCCC[n+]1ccccc1 |  |  | inactive | inactive | inactive |  |  |  |  |  |
| CCCCCCCCCCn1cc[n+](C)c1 |  |  | 55.5 µM (active) and inactive | inactive | 22.1 µM (active) |  |  |  |  |  |
| Nc1ccc(Cl)cc1 | inactive | inactive | inactive | inactive |  |  |  |  |  |  |
| COP(=O)(OC)OC=C(Cl)Cl | inactive | inactive | inactive | inactive |  |  |  |  |  |  |
| CCCCCC[n+]1ccccc1 |  |  | inactive | inactive | 55.5 µM (active) and inactive |  |  |  |  |  |
